Our source for the composite z-score values is PubChem BioAssay.

Structures are written as SMILES.

The assay relates to Lefty1. The assay is described as follows: Lefty1 binders on small-molecule microarrays, primary screen, biochemical, small-molecule microarray, 635/667 nm fluorescence (AID 1139). To be noted: small-molecule microarray binding, fluorescence 635/667; higher = more signal.
`C=CC[C@]1(C(=O)O)N=C(c2ccc(OCCCO)cc2)O[C@H]1c1ccccc1CN=[N+]=[N-]` registered a composite z-score of -0.316.

In turn, `C[N+](C)(C)CCCCNC(=O)[C@H]1C[C@H]2C(=O)N3CCC[C@H]3C(=O)N2[C@H]1c1ccc(O)cc1` came in with a composite z-score of 1.49.

`[N-]=[N+]=NCc1ccccc1[C@@H]1OC(c2ccc(OCCCO)cc2)=N[C@]1(Cc1ccccc1)C(=O)O` returned a composite z-score of -0.548.

`CN(C)CCCN1C(=O)[C@@]2(c3ccc([N+](=O)[O-])cc3)CC(=O)N(C3CCCCC3)[C@@H]2c2ccc(CO)cc21`: the composite z-score was -0.262.

Take `CCOC1=C2C(c3ccc(C)cc3)N(S(=O)(=O)c3ccc(C)cc3)CC2n2c(=O)n(-c3ccccc3)c(=O)n2C1` (stereo unspecified): the composite z-score came to 0.53.

`O=C1c2ccccc2[C@](Cc2ccccc2I)(C(=O)O)[C@H](c2ccc(CO)cc2)N1Cc1ccccc1C(F)(F)F` returned a composite z-score of -0.374.

Regarding `CCCCCCCCCCC(O)C1C=CC2C(=O)N(c3ccccc3)C(=O)C2N1Nc1ccc([N+](=O)[O-])cc1` (stereo unspecified), the composite z-score turned out to be 0.371.

Molecule `CCOC(=O)C1=CC[C@@H](c2cccc(Cl)c2)N(S(=O)(=O)c2ccc(C)cc2)[C@H]1c1ccc(C#N)cc1` came in with a composite z-score of 1.09.

`CCCCCCC#C[Si](O[C@H](c1ccccc1)c1cn([C@H](C)c2ccccc2)nn1)(C(C)C)C(C)C` registered a composite z-score of 0.547.

Consider `O=C(NCC(F)(F)F)[C@@H]1c2ccccc2C(=O)N(Cc2ccccc2)[C@H]1c1ccc(CO)cc1`, for which the composite z-score is -1.57.

Turning to `O=C1OCC=C[C@H]2OC34C=CCN(c5ccc(Cl)cc5)C(=O)[C@H]3N(CCCO)C(=O)[C@@H]4[C@@H]12` (stereo partly specified), the composite z-score is -0.672.

On to `CCOC(=O)N1C(c2ccc(OCCCO)cc2)=NC(C(=O)OC)N1C(=O)OCC` (stereo unspecified), for which the composite z-score was 1.07.

Take `Cc1ccc(S[C@]2(C(=O)NCC(F)(F)F)CC(=O)N(C3Cc4ccccc4C3)[C@@H]2c2ccc(CO)cc2I)cc1`: the composite z-score was -1.36.

With `[N-]=[N+]=Nc1ccccc1C[C@]1(C(=O)N2CCCCC2)N=C(c2ccc(OCCCO)cc2)O[C@H]1c1ccccc1N=[N+]=[N-]`, the composite z-score was -0.105.

For `C=CCNC(=O)[C@H]1[C@@H]2C(=O)O[C@@H](c3ccccc3)[C@@H](c3ccccc3)N2[C@@H](c2ccc(O)cc2)[C@]12C(=O)Nc1ccc(C#Cc3ccc(OC)cc3)cc12`, the composite z-score amounted to 0.597.

As for `[N-]=[N+]=NCc1ccccc1C[C@]1(C(=O)NCc2ccccc2)COC(c2ccc(OCCCO)cc2)=N1`, the composite z-score was -0.0991.

For the molecule `O=C1OCC=C[C@H]2OC34C=CCN(CCN5CCOCC5)C(=O)[C@H]3N(CCCCCCO)C(=O)[C@@H]4[C@@H]12` (stereo partly specified), the composite z-score came to 0.659.

With `[N-]=[N+]=Nc1ccccc1[C@H]1OC(c2ccc(OCCCO)cc2)=N[C@@]1(CCS(=O)(=O)c1ccccc1)C(=O)N1CCOCC1`, the composite z-score amounted to 0.225.

`COC(=O)[C@@]1(Cc2ccccc2)[C@H]2c3cc(C(=O)N(C)C)n(Cc4cc(F)c(F)c(F)c4)c3C[C@H]2CN1C(=O)c1ccccc1` yielded a composite z-score of -0.807.

`O=C1O[C@H](c2ccccc2)[C@H](c2ccccc2)N2[C@H]1[C@@H](C(=O)N1CCCCCCC1)[C@]1(C(=O)Nc3ccc(C#CC4=CCCCC4)cc31)[C@H]2c1ccc(O)cc1` yielded a composite z-score of 1.82.

Consider `[N-]=[N+]=NCc1ccccc1C[C@]1(C(N)=O)N=C(c2ccc(OCCCO)cc2)O[C@H]1c1ccccc1N=[N+]=[N-]`, for which the composite z-score stood at 0.0874.

`C=CCOC(=O)[C@H]1[C@@H]2C(=O)O[C@@H](c3ccccc3)[C@@H](c3ccccc3)N2[C@@H](c2ccc(OCCOC(=O)[C@H]3C[C@H]4C(=O)N[C@@H](CCCC[N+](C)(C)C)C(=O)N4[C@H]3c3ccc(O)cc3)cc2)[C@]12C(=O)Nc1ccccc12`: the composite z-score was found to be 0.653.

For `CC(C)NC(=O)[C@@]1(c2ccc([N+](=O)[O-])cc2)CC(=O)N(C(C)C)[C@@H]1c1ccc(CO)cc1`, the composite z-score is -0.554.

For `COc1ccc([Si](C)(C)[C@@H]2[C@@H](CCn3cc([C@H](O)c4ccccc4)nn3)O[C@]3(C(=O)N(C)c4ccccc43)[C@H]2C)cc1`, the composite z-score was 0.57.

`COCCOC(=O)N1C(=O)[C@@]2(c3cc(C#CC4=CCCCC4)ccc31)[C@H](C(=O)N1CCN(c3ncccn3)CC1)[C@H]1C(=O)O[C@H](c3ccccc3)[C@H](c3ccccc3)N1[C@@H]2c1ccc(OCCO)cc1`: the composite z-score stood at 1.03.

Regarding `C=CCOC(=O)[C@@H]1[C@H]2C(=O)O[C@H](c3ccccc3)[C@H](c3ccccc3)N2[C@H](c2ccc(OCCOC(=O)[C@H]3C[C@H]4C(=O)N[C@@H](CC(C)C)C(=O)N4[C@H]3c3cccc(OCCO)c3)cc2)[C@@]12C(=O)Nc1ccc(I)cc12`, the composite z-score was 1.5.

On to `CC(C)N1C(=O)c2ccccc2[C@](C)(C(=O)NCCCN(C)C)[C@@H]1c1ccc(CO)cc1`, for which the composite z-score was -0.573.

As for `CC(=O)NCCCC[C@@H]1NC(=O)[C@@H]2C[C@H](C(=O)NCCCCCC[N+](C)(C)C)[C@H](c3cccc(OCCO)c3)N2C1=O`, the composite z-score was found to be 1.26.

Regarding `CCCCN1CC=CC23O[C@@H]4C=CCCOC(=O)C4[C@H]2C(=O)N(CCCO)[C@@H]3C1=O` (stereo partly specified), the composite z-score was -0.439.

For `C=CCC(OC(C)=O)[C@@H]1[C@@H](N(Cc2cc3ccccc3o2)C(=O)c2cccc3ccccc23)c2cc(OCCCO)ccc2N1C(=O)Cc1ccc(OC)cc1` (stereo partly specified), the composite z-score worked out at 0.339.

Regarding `C=CCN1C(=O)[C@]2(COC(c3ccc(OCCCO)cc3)=N2)Cc2ccccc21`, the composite z-score was -0.14.

In turn, `C=C[C@H](C)[C@H](OC(=O)Nc1ccc(OC)cc1)c1ccc(O)c2ccccc12` returned a composite z-score of 0.47.

In turn, `COc1ccccc1CN1C(=O)c2ccccc2[C@](Cc2ccccc2I)(C(=O)NC2CC2)[C@@H]1c1ccc(CO)cc1` registered a composite z-score of 1.16.

Molecule `C=CC[C@@]1(C(N)=O)N=C(c2ccc(OCCCO)cc2)O[C@@H]1c1ccccc1N=[N+]=[N-]` showed a composite z-score of 1.04.

`CCN(CC)c1ccc(N2CC=CC34O[C@@H]5C=CCOC(=O)[C@@H]5[C@H]3C(=O)N(CCCCCO)[C@@H]4C2=O)cc1` (stereo partly specified) came in with a composite z-score of -0.439.

The molecule `COCCOC(=O)N1C(=O)[C@@]2(c3cc(C#CCC(C(=O)OC)C(=O)OC)ccc31)[C@H](c1ccc(OCCO)cc1)N1[C@H](c3ccccc3)[C@H](c3ccccc3)OC(=O)[C@H]1[C@@H]2C(=O)NC[C@H](O)c1ccccc1` came in with a composite z-score of 1.15.
